Screening results from PubChem.
BLM inh – Bloom syndrome helicase (human) inhibition | 350,000 compounds, 0.2% hits | recombinant BLM DNA unwinding, fluorescence dequenching | Potency, µM (series often up to 56.1 µM), for the others: top-dose activity change, negative = inhibition, hits mostly inhibitors;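 note: plate controls were vehicle for no effect and no enzyme for full effect; nearly all actives have a fitted effect of over 35% in size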
L3MBTL1 inh – inhibitors of human L3MBTL1; 230,000 compounds, 0.66% hits; Q9Y468; AlphaScreen L3MBTL1–H3K9me1 peptide binding; Potency, µM (doses to about 57.1 µM), for inactives: at the top dose activity, negative = inhibition, usual class: inhibitors; note: nearly all actives have a fitted effect of over 60% in size
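Read-out is AlphaScreen signal from streptavidin donor and nickel chelate acceptor beads (10 ug/mL final each) bridging L3MBTL1 (50 nM) and biotinylated K9-monomethylated H3(1-15) peptide (75 nM), after 30 min compound exposure at room temperature.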
APEX1 inh – APE1 (human) endonuclease inhibition; 350,000 compounds, 0.35% hits; Potency, µM (titrated, usually from 65.8 µM), for inactives: at the highest dose activity change, negative = inhibition, hits mostly inhibitors; P27695; recombinant APE1, TAMRA/BHQ-2 abasic DNA cleavage fluorescence;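 note: plate controls were vehicle for no effect and reference inhibitor for full effect; nearly all actives have a fitted effect of over 55% in size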
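Enzyme (0.75 nM final) and test compound are incubated 15 min at room temperature before adding 50 nM quenched THF abasic-site duplex. Cleavage dequenches TAMRA, followed at 525/598 nm over three reads one minute apart.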
RECQ1 inh – inhibitors of human RECQ1 DNA helicase. RECQ1 DNA unwinding, red fluorescence kinetic read. 240,000 compounds, 0.54% hits. Potency, µM (highest dose often 57.3 µM), without a hit: at the top dose activity, negative = inhibition, hits mostly inhibitors. P46063;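 note: plate controls were vehicle for no effect and no enzyme for full effect; nearly all actives have a fitted effect of over 30% in size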
Target sequence (P46063 whole entry, looked up): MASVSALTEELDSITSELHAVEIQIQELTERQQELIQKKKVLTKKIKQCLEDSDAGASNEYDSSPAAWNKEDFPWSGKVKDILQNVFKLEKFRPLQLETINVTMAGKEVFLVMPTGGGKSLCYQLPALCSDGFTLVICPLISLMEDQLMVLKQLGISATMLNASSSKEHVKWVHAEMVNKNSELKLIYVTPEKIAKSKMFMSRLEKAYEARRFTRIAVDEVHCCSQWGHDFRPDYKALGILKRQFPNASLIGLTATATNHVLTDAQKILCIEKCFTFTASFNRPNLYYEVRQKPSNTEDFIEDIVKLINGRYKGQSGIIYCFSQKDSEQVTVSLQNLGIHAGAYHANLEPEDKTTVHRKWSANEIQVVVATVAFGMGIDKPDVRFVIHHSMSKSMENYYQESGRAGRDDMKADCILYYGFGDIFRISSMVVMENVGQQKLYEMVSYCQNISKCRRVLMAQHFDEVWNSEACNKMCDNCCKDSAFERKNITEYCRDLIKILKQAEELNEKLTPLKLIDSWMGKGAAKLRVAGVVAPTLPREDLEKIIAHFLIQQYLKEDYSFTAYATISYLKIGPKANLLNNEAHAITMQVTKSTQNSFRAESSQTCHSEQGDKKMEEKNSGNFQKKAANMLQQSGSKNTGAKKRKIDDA
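RECQ1T1 50 nM; forked duplex (20 bp + 30-nt ss tails) 200 nM, ATP 2 mM final; pH 8.0, 2 mM MgCl2, 2.5 ug/ml poly(dI-dC); 15 min compound preincubation; discontinuous kinetic read over 2 h at RT.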
TDP1 inh – blocks human tyrosyl-DNA phosphodiesterase 1 | recombinant TDP1, AlphaScreen DNA substrate cleavage | Potency, µM (titrated, usually from 130 µM), for the others: top-dose activity change, negative = inhibition, usual class: inhibitors | 350,000 compounds, 0.28% hits; note: nearly all actives have a fitted effect of over 40% in size
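Recombinant human Tdp1 (E. coli-expressed, 1 nM final) preincubated with compounds 15 min at room temperature, then 5'-biotin/3'-phosphotyrosine-FITC DNA substrate (15 nM final) added for 5 min. AlphaScreen beads (10 ug/ml final) added 10 min; cleavage lowers signal.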
JMJD2E inh – blocks human JMJD2E demethylase activity; B2RXH2; JMJD2E catalytic domain, FDH-coupled NADH fluorescence (FDH is formaldehyde dehydrogenase); Potency, µM (series often up to 57.1 µM), inactives show at the top dose activity change, negative = inhibition, usual class: inhibitors; 230,000 compounds, 1.6% hits; AID 2147; active = well fitted inhibition curve with a large enough effect, not every such curve was filed as active; inconclusive = small, poorly fitted or top-dose-only effect, or another doubt; inactive = no such curve, though single readings can be large or run the other way;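 note: 0% = wells with enzyme and -100% = buffer wells without enzyme; nearly all actives have a fitted effect of over 50% in size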
* hit, by the source's call; i = inactive; u = inconclusive; x = no result shown; ! = repeats disagree; [ ] = another dose, or the depositor's remark. This excerpt belongs to a sample that is enriched for hits. Unless noted, calls come from the whole dose curve; as a rule, active = well fitted curve in the direction sought with a large enough effect; inconclusive = small, poorly fitted or top-dose-only effect, or another doubt; inactive = no such curve, though single readings can be large; an effect the other way counts as inactive or inconclusive. Unless noted, % is set by controls: 0 for no effect and ±100 for the full control effect; potency is the fitted concentration of half-maximal effect.

SMILES	BLM inh	L3MBTL1 inh	APEX1 inh	RECQ1 inh	TDP1 inh	JMJD2E inh
CCOC(=O)CCN(SN(C)C(=O)Oc1cccc2c1OC(C)(C)C2)C(C)C	-4.5%	x	1.3%	-5.7%	-12.1%	x
N#CC(C#N)=Cc1cc(O)c(O)c(O)c1	x	x	u	7.8%	15.7%[56.1 µM]	2µM*
C=C(Cl)Cl	x	x	1.6%	-2.9%	13.8%	x
CC(C)=CCCC1(C)C=Cc2c(O)c3c(c(CC=C(C)C)c2O1)OC12C(=CC4CC1C(C)(C)OC2(C/C=C(/C)C(=O)O)C4=O)C3=O (stereo unspecified)	28.2µM*	x	1.2%	i	12.9%	u
CC(C)CCCC(C)C1CCC2C3CC(=O)[C@H]4CC(O)CC[C@]4(C)C3CC[C@@]12C (stereo partly specified)	-11.1%	x	12.5%	-9.8%	-4.5%[56.1 µM]	1.9%
c1ccc2c(c1)CCCC2	x	x	1.5%	-9.4%	11.0%	x
CC(C)CN(C(=O)CN1CC=C(c2ccccc2)CC1)c1c(N)n(CC(C)C)c(=O)[nH]c1=O	-0.1%	3.6%	-3.3%	i	0.0%	28.2µM*
NNC(N)=S	x	x	-1.5%	-5.2%	12.7%	x
CN1CC=C(c2c[nH]c3ccccc23)CC1	30.6%	31.6µM*	-8.2%	18.2%	-2.6%	u
CCn1cc(C(=O)O)c(=O)c2cc(F)c(N3CCNCC3)cc21	-4.0%	-3.6%	10.4%	3.3%	-3.6%	15.8µM*
C[C@]12CC[C@@H](O)CC1CCC1C2CC[C@]2(C)C(=O)CC[C@@H]12 (stereo partly specified)	x	x	-7.6%	0.7%	10.7%[56.1 µM]	1.4%
O=C1C[C@@H]2OCC=C3CN4CC[C@]56c7ccccc7N1[C@H]5[C@H]2[C@H]3C[C@H]46	x	x	0.7%	x	x	x
[O-][Br+2]([O-])O	x	x	-6.2%	7.5%	13.2%	x
CO/N=C(\C(=O)N[C@@H]1C(=O)N2C(C(=O)O)=C(CSc3nc(=O)c(O)nn3C)CS[C@H]12)c1csc(N)n1	x	x	14.1µM*	x	x	x
COc1ccc(N2C(=O)NC(=O)/C(=C/c3ccc([N+](=O)[O-])s3)C2=O)cc1	-2.9%	x	u	u	-1.9%	20µM*
COc1ccc(N2C(=O)NC(=O)/C(=C\c3ccc([N+](=O)[O-])s3)C2=O)cc1	-18.0%	22.4µM*	u	u	-0.6%	25.1µM*
C=CCn1c(O)c(N=Nc2c(C)n(C)n(-c3ccccc3)c2=O)c(=O)[nH]c1=S	-8.0%	20µM*	-1.5%	1.9%	0.0%	5.4%
CCOc1ccc(-n2c(O)c(C=Nc3ccc(N(CC)CC)cc3)c(=O)[nH]c2=O)cc1	-4.6%	x	-1.4%	0.3%	2.4%	-5.6%
CC(CO)(CO)N=Cc1c(O)n(-c2cccc3ccccc23)c(=O)[nH]c1=O	-0.4%	x	-2.0%	10.2%	4.5%	-1.5%
C1=C(c2c[nH]c3ccccc23)CCN(Cc2ccccc2)C1	0.4%	x	u	i	0.0%	-15.6%
Cn1cccc1/C=C1\C(=O)NC(=O)N(CCC2=CCCCC2)C1=O	-2.0%	-2.5%	-6.5%	39.8µM*	5.3%	2.3%
O=C(N/N=C/c1c(O)n(CCc2ccccc2)c(=O)[nH]c1=O)c1ccncc1	-4.8%	-18.0%	3.2%	-6.1%	10.5%	28.2µM*
O=C1NC(=O)N(CCC2=CCCCC2)C(=O)/C1=C\c1cccs1	-14.6%	u	-6.1%	15.6%	0.0%	1.2%
Cc1cccc(C)c1O	x	x	30.7%	-3.1%	13.8%	x
CC(C)CCCC1(C)C=Cc2c(O)c3c(c(CCC(C)C)c2O1)OC12C(CC4CC1C(C)(C)OC2(CCC(C)C(=O)O)C4O)C3=O (stereo unspecified)	-9.5%	x	-6.4%	i	8.6%	-10.2%
SMILES	BLM inh	L3MBTL1 inh	APEX1 inh	RECQ1 inh	TDP1 inh	JMJD2E inh
CC(C)=CCCC1(C)C=Cc2c(O)c3c(c(CC=C(C)C)c2O1)OC12C(=CC4CC1C(C)(C)OC2(C/C=C(/C)C(=O)O)C4O)C3=O (stereo unspecified)	22.4µM*	x	1.1%	-11.3%	12.4%[56.1 µM]	-19.6%
O=c1[nH]c(=S)n(-c2ccccc2)c(O)c1/C=N/N1CCCCC1c1cccnc1 (stereo unspecified)	-5.0%	x	u	25.1µM*	5.8%	-7.4%
COC(=O)c1nc(-c2ccc3c(n2)C(=O)C(N)=C(OC)C3=O)c(N)c(-c2ccc(OC)c(OC)c2O)c1C	-18.4%	x	u	9.9%	1.3%	20µM*
CC(=O)C1=C(O)[C@@H]2[C@@H]3c4c[nH]c5cccc(c45)C[C@@H]3C(C)(C)N2C1=O	3.2%	x	u	-5.1%	10.7%	12.6µM*
CC(=O)NNc1ccccc1	x	x	-4.4%	-0.4%	9.9%	x
C=C(C)[C@@H]1CC[C@]2(C(=O)O)CC[C@]3(C)[C@H](CCC4[C@@]5(C)CC[C@H](O)C(C)(C)[C@@H]5CC[C@]43C)[C@@H]12 (stereo partly specified)	x	x	6.4%	i	3.7%	x
O=C(Nc1cccc(C(=O)Nc2cc(C(=O)Nc3ccc([S+](=O)([O-])[O-])c4cc([S+](=O)([O-])[O-])cc(SOOO)c34)ccc2F)c1)Nc1cccc(C(=O)Nc2cc(C(=O)Nc3ccc([S+](=O)([O-])[O-])c4cc([S+](=O)([O-])[O-])cc([S+](=O)([O-])[O-])c34)ccc2F)c1	126.1%	x	2.82µM*	11.2µM*	2.24µM*	x
COc1ccccc1-n1c(O)c(/C=N/NC(=S)Nc2ccccc2)c(=O)[nH]c1=S	0.9%	40.6%	-5.6%	-5.1%	x	28.2µM*
Brc1cccc(-c2ccccc2)c1	x	x	0.5%	-1.1%	0.8%	x
CCOc1ccc(-n2c(O)c(N=Nc3c(C)n(C)n(-c4ccccc4)c3=O)c(=O)[nH]c2=O)cc1	-0.8%	25.1µM*	2.1%	-7.9%	10.1%	7.94µM*
COc1ccccc1N1C(=O)NC(=O)/C(=C/c2ccc([N+](=O)[O-])s2)C1=O	-13.8%	x	-11.9%	-25.9%	-5.2%	u
C=CC[C@]1(O)CC[C@H]2[C@@H]3CCC4=CCCC[C@@H]4[C@H]3CC[C@@]21C	x	x	6.2%	x	x	x
Cc1ccc(-n2c(O)c(/C=N/N3CCOCC3)c(=O)[nH]c2=S)cc1	2.3%	-18.7%	5.9%	0.1%	-3.0%	-2.0%
CCN(CC)c1ccc(N=Cc2c(O)n(-c3ccccc3)c(=O)[nH]c2=O)cc1	-15.7%	x	0.5%	13.5%	2.6%	7.94µM*
O=C(N/N=C/c1c(O)n(-c2cccc3ccccc23)c(=O)[nH]c1=O)c1ccncc1	-0.3%	u	0.4%	-0.2%	0.0%	12.6µM*
C[C@H]1OC[C@@H](C[N+](C)(C)C)O1	-1.3%	7.7%	-3.5%	-2.3%	9.6%	25.1µM*!
C/C(=N\NC(=O)c1ccccc1)c1c(O)n(Cc2ccccc2)c(=O)[nH]c1=O	6.6%	x	-5.8%	-6.0%	6.5%	25.1µM*
